Test results taken from PubChem BioAssay (EPA / NIEHS).
Activity calls are given as the source filed them. How the source made its calls: active means hit-call score of the fitted dose curve at least 0.9, where 1 is the maximum; inactive means score below 0.9.

How the values were obtained:
Details in all cases: mRNA level, 48 h; actives raise or lower the signal
[1] = read-out: Cyclin D1 (CCND1), CCND1 (gene 595); experiment: LTEA_HepaRG_CCND1: Life Technologies and Expression Analysis (LTEA) Assay for Cyclin D1 (CCND1) using HepaRG (AID 2283451)
Procedure, shortened: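 Expression of CCND1 was quantified by qRT-PCR on Fluidigm arrays using ACTB, GAPDH and POLR2A as reference genes. HepaRG cultures, plated 48 h beforehand, were dosed for 48 h at up to 100 uM (half-log, 8 points) in 0.5% DMSO.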

[2] = read-out: catalase (CAT), CAT (gene 847); experiment: LTEA_HepaRG_CAT: Life Technologies and Expression Analysis (LTEA) Assay for catalase (CAT) using HepaRG (AID 2283452)
Procedure, shortened: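 Expression of CAT was quantified by TaqMan qRT-PCR with ACTB/GAPDH/POLR2A normalization after 48 h chemical exposure of HepaRG. Eight-point half-log series, top 100 uM, in 0.5% DMSO; gain or loss fitted against vehicle.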

[3] = read-out: flavin-containing dimethylaniline monooxygenases 3 (FMO3), FMO3 (gene 2328); experiment: LTEA_HepaRG_FMO3: Life Technologies and Expression Analysis (LTEA) Assay for flavin-containing dimethylaniline monooxygenases 3 (FMO3) using HepaRG (AID 2283453)
Procedure, shortened: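 Differentiated HepaRG cells in serum-free induction medium, exposed 48 h in duplicate to 8 half-log concentrations up to 100 uM in 0.5% DMSO. FMO3 mRNA by qRT-PCR, normalized to ACTB, GAPDH, POLR2A; bidirectional fit vs DMSO.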

[4] = read-out: Cytochrome P450 (CYP1A1), CYP1A1 (gene 1543); experiment: LTEA_HepaRG_CYP1A1: Life Technologies and Expression Analysis (LTEA) Assay for Cytochrome P450 (CYP1A1) using HepaRG (AID 2283454)
Procedure, shortened: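 CYP1A1 transcript levels measured by Fluidigm qRT-PCR against three housekeeping genes, 48 h after chemical dosing of human HepaRG cells (highest concentration 100 uM, half-log steps, 0.5% DMSO vehicle). Gain or loss of signal fitted relative to DMSO.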

[5] = read-out: CFLAR gene, CFLAR (gene 8837); experiment: LTEA_HepaRG_CFLAR: Life Technologies and Expression Analysis (LTEA) Assay for CFLAR gene using HepaRG (AID 2283455)
Procedure, shortened: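 HepaRG, 48 h exposure, 8-pt conc-response (100 uM top, half-log), 0.5% DMSO vehicle, duplicates. CFLAR expression by qRT-PCR; ACTB/GAPDH/POLR2A normalization; gain or loss fit vs DMSO baseline.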

[6] = read-out: Forkhead box O1 (FOXO1), FOXO1 (gene 2308); experiment: LTEA_HepaRG_FOXO1: Life Technologies and Expression Analysis (LTEA) Assay for Forkhead box O1 (FOXO1) using HepaRG (AID 2283456)
Procedure, shortened: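 Readout is FOXO1 transcript level by multiplexed qRT-PCR against three housekeeping genes, curve-fitted in both directions relative to 0.5% DMSO vehicle. Human HepaRG cultures received chemicals for 48 h, up to 100 uM in half-log steps.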

[7] = read-out: growth arrest and DNA damage 45 (GADD45A), GADD45A (gene 1647); experiment: LTEA_HepaRG_GADD45A: Life Technologies and Expression Analysis (LTEA) Assay for growth arrest and DNA damage 45 (GADD45A) using HepaRG (AID 2283458)
Procedure, shortened: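 Differentiated HepaRG cells exposed 48 h in serum-free induction medium to 8 concentrations, top 100 uM in half-log steps, 0.5% DMSO. GADD45A mRNA quantified by qRT-PCR, normalized to ACTB, GAPDH and POLR2A; bidirectional fit versus DMSO.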

[8] = read-out: Forkhead box O3 (FOXO3), FOXO3 (gene 2309); experiment: LTEA_HepaRG_FOXO3: Life Technologies and Expression Analysis (LTEA) Assay for Forkhead box O3 (FOXO3) using HepaRG (AID 2283459)
Procedure, shortened: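 HepaRG, 48 h post-dose; 8 conc., half-log from 100 uM, 0.5% DMSO, duplicates; serum-free induction medium. Readout: FOXO3 mRNA, TaqMan qRT-PCR, housekeeping-normalized. Bidirectional curve fit vs DMSO baseline.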

[9] = read-out: ABC Transporter (ABCB1), ABCB1 (gene 5243); experiment: LTEA_HepaRG_ABCB1: Life Technologies and Expression Analysis (LTEA) Assay for ABC Transporter (ABCB1) using HepaRG (AID 2283460)
Procedure, shortened: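 Expression of ABCB1 was quantified by qRT-PCR against three housekeeping genes after human HepaRG cultures received test chemicals for 48 hours. Concentrations spanned eight half-log steps topping at 100 uM in 0.5% DMSO; gain or loss of signal was fitted relative to vehicle.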

[10] = read-out: growth arrest and DNA damage 45 (GADD45B), GADD45B (gene 4616); experiment: LTEA_HepaRG_GADD45B: Life Technologies and Expression Analysis (LTEA) Assay for growth arrest and DNA damage 45 (GADD45B) using HepaRG (AID 2283461)
Procedure, shortened: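 Transcript level quantified by Fluidigm TaqMan qRT-PCR with three housekeeping genes for normalization, analyzed for up- or down-regulation against 0.5% DMSO. HepaRG cultures dosed 48 h at eight half-log concentrations up to 100 uM, duplicates.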

[11] = read-out: ABC Transporter (ABCC3), ABCC3 (gene 8714); experiment: LTEA_HepaRG_ABCC3: Life Technologies and Expression Analysis (LTEA) Assay for ABC Transporter (ABCC3) using HepaRG (AID 2283462)
Procedure, shortened: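 Transcript level by TaqMan qRT-PCR, normalised to three housekeeping genes, fitted in both directions relative to vehicle. Chemicals tested in duplicate at eight half-log concentrations up to 100 uM for 48 h on HepaRG cells (0.5% DMSO).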

[12] = read-out: ABC Transporter (ABCB11), ABCB11 (gene 8647); experiment: LTEA_HepaRG_ABCB11: Life Technologies and Expression Analysis (LTEA) Assay for ABC Transporter (ABCB11) using HepaRG (AID 2283463)
Procedure, shortened: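 ABCB11 transcript levels are read by Fluidigm TaqMan qRT-PCR after 48 h chemical treatment of human HepaRG cells. Concentrations span 100 uM downward in half-log steps with 0.5% DMSO; gain or loss is fitted against DMSO controls.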

[13] = read-out: ABC Transporter (ABCC2), ABCC2 (gene 1244); experiment: LTEA_HepaRG_ABCC2: Life Technologies and Expression Analysis (LTEA) Assay for ABC Transporter (ABCC2) using HepaRG (AID 2283464)
Procedure, shortened: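 Endpoint is ABCC2 transcript level from qRT-PCR, normalized to three housekeeping genes and fitted bidirectionally relative to DMSO. Human HepaRG cells received test chemical for 48 h at up to 100 uM (8 points, half-log steps, 0.5% DMSO), duplicate wells.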

[14] = read-out: Broad substrate specificity ATP-binding cassette transporter ABCG2 (Homo sapiens) (UniProt Q9UNQ0); experiment: LTEA_HepaRG_ABCG2: Life Technologies and Expression Analysis (LTEA) Assay for ABC Transporter (ABCG2) using HepaRG (AID 2283465)
Procedure, shortened: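 Read-out is ABCG2 mRNA induction or loss quantified by qRT-PCR after 48 h chemical treatment of human HepaRG cells, normalized to three housekeeping genes. Concentrations reached 100 uM top in half-log steps; fitting was bidirectional against 0.5% DMSO.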

[15] = read-out: ATP-citrate lyase (ACLY), ACLY (gene 47); experiment: LTEA_HepaRG_ACLY: Life Technologies and Expression Analysis (LTEA) Assay for ATP-citrate lyase (ACLY) using HepaRG (AID 2283466)
Procedure, shortened: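 HepaRG, 48 h exposure, 8-pt half-log dilutions (top 100 uM), 0.5% DMSO. Readout: ACLY mRNA, TaqMan qRT-PCR, housekeeping-normalized (ACTB/GAPDH/POLR2A). Bidirectional curve fit vs DMSO.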

[16] = read-out: Peroxisomal acyl-coenzyme A oxidase 1 (ACOX1) gene, ACOX1 (gene 51); experiment: LTEA_HepaRG_ACOX1: Life Technologies and Expression Analysis (LTEA) Assay for Peroxisomal acyl-coenzyme A oxidase 1 (ACOX1) gene using HepaRG (AID 2283467)
Procedure, shortened: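 Measured by qRT-PCR against three housekeeping genes: ACOX1 transcript change in human HepaRG cells after 48 h dosing. Concentrations ran up to 100 uM in half-log steps. Curves were fitted bidirectionally relative to 0.5% DMSO.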

[17] = read-out: Alkaline Phosphatase, Placental (ALPP) gene, ALPP (gene 250); experiment: LTEA_HepaRG_ALPP: Life Technologies and Expression Analysis (LTEA) Assay for Alkaline Phosphatase, Placental (ALPP) gene using HepaRG (AID 2283468)
Procedure, shortened: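 ALPP transcript level, measured by qRT-PCR and normalized to three housekeeping genes (ACTB, GAPDH, POLR2A), after 48 h dosing of differentiated HepaRG in serum-free induction medium. Top concentration 100 uM with half-log dilutions (8 points, 0.5% DMSO, duplicates); bidirectional fitting relative to DMSO.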

[18] = read-out: Bcl-2 (BAD) gene, BAD (gene 572); experiment: LTEA_HepaRG_BAD: Life Technologies and Expression Analysis (LTEA) Assay for Bcl-2 (BAD) gene using HepaRG (AID 2283469)
Procedure, shortened: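 BAD transcript change, measured by qRT-PCR against three housekeeping genes and fitted in both directions relative to 0.5% DMSO, after 48 h chemical treatment of human HepaRG liver cells at concentrations up to 100 uM.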

[19] = read-out: Cyclin Dependent Kinase Inhibitor 1A (CDKN1A), CDKN1A (gene 1026); experiment: LTEA_HepaRG_CDKN1A: Life Technologies and Expression Analysis (LTEA) Assay for Cyclin Dependent Kinase Inhibitor 1A (CDKN1A) using HepaRG (AID 2283450)
Procedure, shortened: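 Expression quantified by Fluidigm qRT-PCR with ACTB, GAPDH and POLR2A normalization, fitted bidirectionally against 0.5% DMSO. Cells: HepaRG, plated 48 h then treated 48 h in serum-free induction medium, top concentration 100 uM with half-log dilutions.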

Measured: AC50

Sequence of Broad substrate specificity ATP-binding cassette transporter ABCG2 (Homo sapiens) (Q9UNQ0 whole entry, looked up): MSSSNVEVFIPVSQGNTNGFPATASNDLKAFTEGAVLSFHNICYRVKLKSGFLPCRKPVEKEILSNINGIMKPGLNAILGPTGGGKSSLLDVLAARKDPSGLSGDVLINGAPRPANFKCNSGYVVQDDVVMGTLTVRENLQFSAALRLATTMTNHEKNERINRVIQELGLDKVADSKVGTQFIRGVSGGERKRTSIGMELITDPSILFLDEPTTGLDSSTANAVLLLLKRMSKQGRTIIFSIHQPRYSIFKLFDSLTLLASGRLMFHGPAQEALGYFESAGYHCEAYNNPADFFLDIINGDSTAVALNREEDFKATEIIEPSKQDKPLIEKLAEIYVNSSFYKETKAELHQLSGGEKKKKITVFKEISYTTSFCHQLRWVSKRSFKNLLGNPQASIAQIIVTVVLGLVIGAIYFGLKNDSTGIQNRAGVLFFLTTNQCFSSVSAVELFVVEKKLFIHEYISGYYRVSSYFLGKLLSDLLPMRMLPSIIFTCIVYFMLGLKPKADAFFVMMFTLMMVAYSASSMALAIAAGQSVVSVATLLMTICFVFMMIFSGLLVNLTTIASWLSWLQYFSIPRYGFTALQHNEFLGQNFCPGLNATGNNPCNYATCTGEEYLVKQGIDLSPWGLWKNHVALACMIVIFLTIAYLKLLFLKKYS

CC(C)Nc1nc(Cl)nc(NC(C)C)n1
active: [2] 16.8 µM | [4] 41.2 µM | [9] 19.8 µM | [12] 73.3 µM | [13] 9.77 µM
not listed: [19]
inactive: all other assays above

O=c1n(Cl)c(=O)n(Cl)c(=O)n1Cl
active: [4] 60.2 µM
not listed: [7]
inactive: all other assays above

COC(=O)NC(=S)Nc1ccccc1NC(=S)NC(=O)OC
active: [4] 39.2 µM | [9] 17.4 µM | [13] 35.4 µM
not listed: [8]
inactive: all other assays above
